Screens: PubChem, several laboratories
PfHsp90 yeast 2 = growth inhibition of yeast expressing Plasmodium Hsp90; S. cerevisiae expressing PfHsp90, BacTiter-Glo ATP, 48 h; yeast lacking PDR1 and PDR3 efflux regulators; inhibition, % at 9.4 µM; 310,000 tested, 0.32% active;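 active = every replicate shows inhibition above about 80%, whatever the replicate mean, limit read from the data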;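 also: 0% = DMSO neutral controls and 100% = 20 µM radicicol positive controls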
NLRP3 yeast inh = inhibitors of NALP3 inflammasome in yeast; Yeast reconstituted NLRP3/ASC/caspase-1, beta-gal luminescence, 24 h; inhibition, % at 10 µM; 330,000 tested, 0.39% active;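 active = inhibition of 50% or more; inactive = inhibition below 50%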;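 also: plate controls were induced DMSO wells for no effect and uninduced yeast grown without galactose for full effect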
tim10-1 inh = tim10-1 yeast growth inhibition; 330,000 tested, 2.2% active; inhibition, % at 20 µM; AID 463190; S. cerevisiae tim10-1 ts strain growth, BacTiter-Glo, 24 h;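 active = inhibition of at least 40%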;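 also: mutant grown at 25 °C; 0% = DMSO wells with yeast and 100% = wells holding no yeast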
tim23-1 inh = inhibits growth of tim23-1 mutant yeast. 330,000 tested, 1.3% active. inhibition, % at 20 µM. S. cerevisiae tim23-1 growth, BacTiter-Glo luminescence, 24 h;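 active = growth inhibition of the mutant yeast at or above 50%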;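 also: temperature-sensitive mutant grown at 25 °C; plate controls were DMSO-treated mutant yeast for no effect and medium wells lacking yeast for full effect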
TIM10 inh = growth inhibitors of TIM10 yeast strain; inhibition, % at 10 µM; S. cerevisiae TIM10 strain growth, BacTiter-Glo luminescence, 24 h; 330,000 tested, 1.4% active;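 active = inhibition of 40% or more at the single tested concentration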;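 also: wild-type TIM10 isogenic control strain grown at permissive 25 °C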
NALP1 inh = inhibitors of NALP1 inflammasome in yeast; S. cerevisiae NALP1/ASC/caspase-1 growth, X-gal OD620, 72 h; 280,000 tested, 0.61% active; inhibition, % at 10 µM; in the data active = inhibition mostly above about 24%, no sharp cut-off; inactive = mostly below about 32%
tim23-1 conf = tim23-1 yeast growth inhibition, confirmed. shares compounds with tim23-1 inh. S. cerevisiae tim23-1 growth, BacTiter-Glo luminescence, 24 h. inhibition, % at 20 µM. 4,400 tested, 83% active. AID 463218;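 active = inhibition above about 39% in either of two replicate wells at 20 µM, limit read from the data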;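 also: temperature-sensitive tim23-1 mutant grown at 25 °C; 0% = DMSO wells with yeast and 100% = medium wells without yeast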
The depositor's hits bear a star; . = not tested or not shown. A selection: hits, their analogues and other compounds. The true share with any hit is near 4.2%.

SMILES	PfHsp90 yeast 2	NLRP3 yeast inh	tim10-1 inh	tim23-1 inh	TIM10 inh	NALP1 inh	tim23-1 conf
Cc1cccc(NC(=S)NNc2cccc(Cl)c2)c1	-8.4	12.4	22.7	52.3*	23.9	-34.7	55.3*
Cc1ccc(NC(=S)NC(=O)C2CCCC2)cc1C	10.3	41.7	29.2	54.5*	22.4	15.7	41.5*
COc1ccccc1C(=O)NCCC(=O)NC(C)c1ccc(-n2ccnc2)cc1 (stereo not given)	12.7	10.7	-1.1	-9.5	-8.7	.	.
CC1CCCCN1C(=O)Nc1cccc(Cl)c1 (stereo not given)	.	4.4	16.4	51.4*	17.3	2.3	48.0*
COc1cc(NC(=S)NC(=O)CCc2ccccc2)cc(OC)c1	2.4	19.9	24.8	51.0*	38.6	8.3	40.6*
O=C1C2C(C(=O)N1c1ccccc1)N1CCCN1C2c1ccccc1 (stereo not given)	-16.7	-0.6	21.1	23.7	-14.0	2.4	.
Cc1ccc(-c2csc3ncnc(NCCN4CCOCC4)c23)cc1	-11.0	20.2	19.8	-43.6	15.7	10.0	.
C/C(=C\c1ccc2c(c1)OCO2)C1Nc2cccc3cccc(c23)N1	0.2	5.3	30.7	51.5*	22.4	.	47.2*
CC(C)(C)c1ccc(OCCCNCc2ccccc2)cc1	16.5	46.8	-78.3	-11.2	1.0	43.0	.
O=C(Cc1ccc(Cl)cc1)Nc1cccc(S(=O)(=O)N2CCCCC2)c1	-0.6	15.7	7.4	10.6	-4.1	.	.
Cc1ccc(C(C)C)c2c1C(c1ccc3c(c1)OCO3)CC(=O)O2 (stereo not given)	-18.3	.	27.7	60.0*	9.8	.	38.9*
COc1ccc(-c2c(C#N)c(N)nc3c2CCc2ccccc2-3)cc1OC	.	4.5	39.7	51.0*	29.4	30.4	34.2
COc1ccc(CCC(=O)Nc2cccc(Cl)c2)cc1	-3.1	28.6	10.5	59.2*	32.9	37.7	65.3*
O=C(Nc1c(C(=O)N2CCOCC2)cnn1-c1ccccc1)c1ccc(F)cc1	-1.1	-3.1	-4.0	-10.5	-2.2	6.6	.
CN(C)c1ccc(NC(=O)c2ccc(N3CCOCC3)nc2)cc1	-0.5	5.6	-0.4	10.3	3.7	10.5	.
Cc1ccccc1NS(=O)(=O)c1ccc2c(c1)oc(=O)n2C	49.3	-11.0	10.7	20.2	-6.1	2.5	.
Cc1cc(=O)oc2c1c(C(F)(F)F)nn2-c1ccccc1	-47.9	-41.7	26.3	50.2*	25.3	-5.0	54.9*
COc1ccc(Cn2c(C(C)C)nc3sc4ccccc4c(=O)c3c2=O)cc1	2.3	9.0	22.9	62.2*	29.9	.	54.8*
CCN=C1SC(CC(=O)Nc2sc3c(c2C#N)CCCC3)C(=O)N1CC (stereo not given)	30.3	12.0	9.4	1.1	11.0	1.3	.
COc1ccccc1C(=O)Nc1cc(C)on1	-0.1	24.5	2.4	10.4	-3.4	13.1	.
O=C(CN1CCN(S(=O)(=O)N2CCCCC2)CC1)Nc1ccc(Cl)c(Cl)c1	4.5	16.1	16.9	26.9	13.5	6.9	.
CC(=O)Oc1ccc(N2C(=O)c3cccc4c([N+](=O)[O-])ccc(c34)C2=O)cc1	-7.8	15.4	28.7	67.3*	39.2	13.1	56.7*
O=C(c1cccc(N2C(=O)C3C4C=CC(C4)C3C2=O)c1)N1CCN(c2ccccc2Cl)CC1 (stereo not given)	-9.6	17.3	18.3	12.5	19.9	15.2	.
Cc1ccc(-c2nc3c(c(=O)c4ccccc4n3C)c(=O)n2-c2ccc(F)cc2)cc1	5.4	3.5	-18.5	8.6	-7.5	15.8	.
O=C(CS(=O)CC(=O)N(CC(=O)NC1CCCC1)c1ccccc1F)Nc1ccc(F)cc1 (stereo not given)	-3.3	14.7	-9.5	0.8	4.3	6.7	.
SMILES	PfHsp90 yeast 2	NLRP3 yeast inh	tim10-1 inh	tim23-1 inh	TIM10 inh	NALP1 inh	tim23-1 conf
Cc1ccc(C(=O)O/N=C(\N)c2ccccn2)c(Cl)c1	29.8	35.0	35.8	51.2*	33.1	17.0	53.9*
COc1ccc(NC(=O)CC(=O)Nc2ccc(OC)cc2)cc1	9.2	-2.4	-25.4	-20.6	-20.9	.	.
Nc1ccn(C2OC(COP(=O)(O)O)C(O)C2O)c(=O)n1 (stereo not given)	-18.2	.	.	.	.	.	.
Nc1c(C(=O)CSc2nnc(Cc3ccccc3)o2)c(=O)[nH]c(=O)n1C1CC1	4.6	7.1	-12.2	-7.1	-14.5	.	.
Cc1ccnc(NC(=O)c2cc([N+](=O)[O-])cc([N+](=O)[O-])c2)c1	-41.9	14.4	13.4	24.8	26.1	-5.0	.
CCC(CC)C(=O)Nc1c(C(=O)N2CCN(c3ccccc3)CC2)oc2ccccc12	-3.4	7.0	39.0	51.2*	28.1	21.6	42.0*
CCN=C1S/C(=C\c2cn(C(C)=O)nc2-c2ccccc2)C(=O)N1CC	.	6.5	27.7	52.8*	29.2	20.7	48.0*
O=C1OC(/C=C/c2ccc(Cl)cc2)=NC/1=C/c1ccco1	18.2	0.7	34.1	60.2*	24.0	50.8	41.9*
CCCOc1ccc(C(=O)Nc2ccc(Cl)cn2)cc1	3.3	35.6	-6.5	5.7	-14.2	-5.0	.
Cc1cc(C)c2c(n1)SCC(=O)N2CC(=O)Nc1ccc(F)cc1	-24.7	0.9	2.7	-0.1	6.0	3.3	.
Clc1cccc(-c2ccc3ncnc(NCc4cccs4)c3c2)c1	16.8	9.7	18.8	50.8*	23.7	.	40.2*
CCCCC(=O)NC(c1ccccc1Cl)c1ccc2cccnc2c1O (stereo not given)	57.8	18.2	-1.6	53.5*	-47.4	-37.7	49.3*
Cc1ccc(/C=N/n2c(COc3ccccc3)n[nH]c2=S)cc1	-23.7	40.3	21.2	52.8*	35.7	-2.2	27.5
CCCCn1c(N)c(N(CCC(C)C)C(=O)c2ccc3c(c2)OCO3)c(=O)[nH]c1=O	-71.7	10.2	22.8	62.1*	8.9	.	58.3*
Cc1cccc(NC(=O)c2ccc(OCc3c(C)noc3C)cc2)n1	-20.9	3.9	19.0	19.1	13.0	.	.
COc1cc(CCc2ccccc2)c(C(=O)O)c(O)c1C/C=C(/C)CCC=C(C)C	-8.4	.	28.1	74.6*	14.8	.	19.6
CCCCn1c(N)c(N(CCOC)C(=O)C2CCN(c3ncnc4sc(C)c(C)c34)CC2)c(=O)[nH]c1=O	.	4.3	13.7	52.7*	6.0	.	47.4*
Cc1ccc2nc(/C(C#N)=C\c3ccc(N4CCOCC4)o3)[nH]c2c1	5.2	16.9	-10.7	22.6	14.6	22.5	.
CN1C(=O)/C(=C\c2ccco2)N=C1c1ccc(Cl)cc1Cl	0.1	-0.1	19.9	70.6*	30.1	.	44.2*
O=C(COC(=O)C1=COCCO1)NC1CCCCC1	-7.3	-18.6	25.7	2.3	0.1	.	.
Nc1cc([N+](=O)[O-])cc2oc(-c3ccccc3)cc12	-10.0	43.4	27.4	54.2*	6.6	6.7	45.0*
